Only some compounds are listed: those with a hit (about 3.5% of all), similar ones and a draw of the others.
FBW7 activator – activators of human E3 ligase FBW7 | AlphaScreen FBW7–phospho-cyclin E peptide binding, activator screen | hit rate 0.13% among 650,000 | AID 1259310 | Q969H0 | normalized activity (activation), % at 26.1 µM; in the data active = normalized activity above about 1.9%;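 note: purified mutant Fbw7 with reduced substrate affinity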
Target sequence (Q969H0 whole entry, looked up): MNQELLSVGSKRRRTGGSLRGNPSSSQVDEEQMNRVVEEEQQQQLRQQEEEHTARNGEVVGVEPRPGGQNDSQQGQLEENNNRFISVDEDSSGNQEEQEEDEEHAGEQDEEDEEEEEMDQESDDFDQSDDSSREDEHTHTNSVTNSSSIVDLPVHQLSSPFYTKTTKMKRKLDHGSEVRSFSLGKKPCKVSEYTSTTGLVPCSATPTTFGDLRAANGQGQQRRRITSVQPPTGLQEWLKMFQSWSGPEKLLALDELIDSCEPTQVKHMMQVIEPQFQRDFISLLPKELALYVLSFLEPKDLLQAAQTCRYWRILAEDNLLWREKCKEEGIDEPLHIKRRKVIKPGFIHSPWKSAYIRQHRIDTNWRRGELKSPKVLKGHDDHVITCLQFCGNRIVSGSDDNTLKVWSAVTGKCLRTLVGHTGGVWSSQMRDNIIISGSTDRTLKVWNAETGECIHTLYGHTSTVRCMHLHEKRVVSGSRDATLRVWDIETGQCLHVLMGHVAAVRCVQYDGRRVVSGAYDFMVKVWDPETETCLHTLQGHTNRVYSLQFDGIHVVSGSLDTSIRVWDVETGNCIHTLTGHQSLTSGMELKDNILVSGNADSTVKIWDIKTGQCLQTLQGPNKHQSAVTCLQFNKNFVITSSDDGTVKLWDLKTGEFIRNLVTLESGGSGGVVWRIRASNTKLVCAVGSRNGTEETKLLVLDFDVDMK
MITF primary – human MITF inhibition, primary screen; AlphaScreen MITF homodimerization, bead proximity signal; hit rate 0.91% among 650,000; inhibition, % at 2.6 µM; in the data active = inhibition above about 50%;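 note: 0% = vehicle wells with protein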
TEAD-YAP block – TEAD-YAP interaction inhibition | HEK-TIYL cells, TEAD-Gal4/YAP UAS-luciferase luminescence | inhibition, % at 9.12 µM | hit rate 1.4% among 640,000 | AID 1259422; in the data active = inhibition above about 32%;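 note: 0% = median of test compound wells and 100% = reference inhibitor wells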
GPR151 activ – activates the human receptor GPR151. Q8TDV0. PathHunter beta-arrestin GPR151 cells, luminescence. activation, % at 11.2 µM. hit rate 1% among 650,000. AID 1508602; in the data active = activation above about 4.9%;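 note: 0% = median of compound wells and 100% = cells with positive control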
MITF inh conf – confirmation of human MITF inhibitors; AlphaScreen MITF homodimerization, biotin/His-MITF beads; inhibition, % at 2.6 µM; shares compounds with MITF primary; hit rate 16% among 4,700;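 active = inhibition above a cutoff derived from the DMSO control wells, cut at about 28% in these data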;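 note: 0% = MITF dimer wells with DMSO only; inhibitors lower the bead chemiluminescence by keeping MITF from dimerizing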
AS interf DR – optically interferes with AlphaScreen signal in dose response | shares compounds with MITF primary | AlphaScreen optical interference counterscreen, cell-free | IC50, µM | hit rate 6% among 480 | AID 1259373; call rule not given here
AlphaScreen intf2 – optically interferes with AlphaScreen signal | shares compounds with MITF primary | LysRS AlphaScreen counterscreen, signal interference, triplicate | inhibition, % at 2.6 µM | hit rate 7.6% among 4,700 | AID 1259376;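 active = inhibition above a cutoff derived from the DMSO control wells, cut at about 30% in these data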
The depositor's hits bear a star; . = no result shown.

SMILES	FBW7 activator	MITF primary	TEAD-YAP block	GPR151 activ	MITF inh conf	AlphaScreen intf2	others
O=[N+]([O-])c1ccccc1CN1CCN(Cc2c[nH]c3ccccc23)CC1	0	62*	11	-1	6	-8
Cc1ccn2c(CN(C)C)c(-c3ccc(Cl)cc3)nc2c1	1	8	-70	-2	.	.
Cc1ccnc2nc(C(=O)Nc3nc(-c4ccccn4)cs3)nn12	-1	65*	1	0	59*	79*
CCc1ccc(C2C(C#N)=C(N)N(N3CCOCC3)C3=C2C(=O)CC(C)(C)C3)cc1 (stereo not given)	0	3	11	2	.	.
CN(C)c1ccc(NC(=O)c2cc(Cl)ccc2[N+](=O)[O-])cc1	0	6	-8	1	.	.
CCOc1ccc(Nc2nc(-c3ccccc3)c(C(=O)Nc3cccc(OC)c3)s2)cc1	0	-6	-12	0	.	.
COc1ccc(CN2CCN(Cc3ccccc3F)CC2)cc1OCc1ccccc1	0	80*	-7	-1	2	2
O=c1c2ccccc2[nH]c(=S)n1-c1ccc(OCc2ccccc2)cc1	0	8	-11	0	.	.
O=C1/C(=C/c2ccc3c(c2)OCO3)COc2ccccc21	0	14	-13	2	.	.
CCOC(=O)CSc1nn2c(=O)c(C)nnc2s1	0	3	-4	-1	.	.
COc1ccc2c3c(cccc13)C(=O)N(O)C2=O	1	-17	12	1	.	.
Cc1ccc(CCC(=O)Nc2ccc(-c3cn4c5c(nnc4n3)CCCC5)cc2)o1	0	56*	-12	1	66*	-2	AS interf DR=>6.5
Cc1cc(C)n(-c2ccccc2Cl)c(=O)c1C(N)=O	0	16	0	1	.	.
OCCOCCN1CCN(Cc2ccc(Br)cc2)CC1	0	-9	11	2	.	.
Cn1nnnc1SCC(=O)Nc1ccccc1N1CCOCC1	0	63*	3	0	4	11
O=C(Nc1nc(-c2ccccn2)cs1)C12CC3CC(CC(O)(C3)C1)C2	0	55*	-4	-3	61*	100*
O=C(CC(NCc1ccccn1)C(=O)O)Nc1ccc(F)cc1 (stereo not given)	0	108*	-15	2	102*	100*
NC(=O)NC(=O)CC1S/C(=N/N=C2\CSC(=O)N2)NC1=O (stereo not given)	0	96*	10	-1	72*	100*
CCc1ccc(NC(=O)C2CC=CCC2C(=O)O)cc1 (stereo not given)	1	83*	6	0	7	8
Cc1[nH][nH]c(=O)c1C(c1c(C)[nH][nH]c1=O)c1c(OC(C)C)ccc2ccccc12	-1	6	6	0	.	.
CCCc1nc(SCC(=O)NC(C)(C)C)c2ccccc2n1	0	53*	-11	-1	7	15
CCN1CCN(CCOc2cccc(C(F)(F)F)c2)CC1	0	61*	2	0	1	11
COc1cc(/C=C2/N=C(c3cccc(Cl)c3Cl)OC2=O)cc(Br)c1OC(C)=O	0	80*	1	0	1	-3
O=C(CSc1nnc(-c2ccccc2)o1)c1ccc2c(c1)OCCO2	0	-9	-6	-1	.	.
O=c1c(=NNc2ccccc2)c(=O)c2ccccc12	0	-10	-66	0	.	.
SMILES	FBW7 activator	MITF primary	TEAD-YAP block	GPR151 activ	MITF inh conf	AlphaScreen intf2	others
COc1cc(C2C(C(=O)OC(C)C)=C(C)NC3=C2C(=O)CC(c2ccccc2)C3)ccc1OCc1ccccc1 (stereo not given)	0	64*	5	0	10	17
Cc1cc(C)c(C#N)c(SCc2nc3ccccc3[nH]2)n1	0	-2	-54	0	.	.
CCOC(=O)C1=C(c2ccccc2)N=c2s/c(=C\c3cccs3)c(=O)n2C1c1c(OC)ccc2ccccc12 (stereo not given)	0	55*	-10	-1	-9	-7
O=C(CCCc1c[nH]c2ccccc12)NNC(=O)c1ccc(Br)cc1	0	-10	-13	-1	.	.
CCOc1ccccc1NS(=O)(=O)c1ccc2c(c1)OCCCO2	0	57*	0	2	-5	-6
CCCC1CCC(C2CCC(=O)CC2)CC1 (stereo not given)	0	53*	-5	3	14	13
Cn1nccc1C(=O)N1Cc2ccccc2OC(c2ccccc2)C1 (stereo not given)	0	13	2	0	.	.
Cc1cccc(NC(=O)CN(c2ccc(I)cc2)S(C)(=O)=O)c1	0	71*	-75	0	-2	0
O=[N+]([O-])c1ccc(N2CCCCC2)cc1N1CCc2ccccc2C1	0	10	9	1	.	.
O=C(CCN1C(=O)c2ccccc2C1=O)CN1CCC(Cn2cnc3ccccc32)CC1	0	59*	4	-1	5	18
O=C(c1ccc2c(c1)OCO2)N1CCC(O)(c2cccc(F)c2)CC1	1	22	-17	-2	.	.
Oc1ccc(CCNc2cc(-c3cccs3)ncn2)cc1	0	59*	-18	3	44*	4	AS interf DR=>6.7
Cc1cnc(N2CCOCC2)nc1Nc1ccc(N2CCOCC2)cc1	0	15	5	-1	.	.
C/C(=N\NC(=O)Cc1cc(=O)[nH][nH]1)c1ccco1	0	59*	7	-1	56*	4	AS interf DR=>6.5
COc1cccc(/C=N\NC(=O)c2n[nH]c3c2CCCC3)c1OC	1	-15	-21	-1	.	.
CCN(CC)CC(=O)Nc1ccc(OC)cc1	1	52*	-9	-1	28*	18	AS interf DR=>6.5
CC(C)n1c(NCCN2CCOCC2)nc2c(NCCN3CCOCC3)ncnc21	0	67*	2	0	-1	10
COc1cccc(CN2CCN(C(=O)c3cccnc3)CC2)c1OC	0	77*	0	-1	9	11
CC(=O)c1ccc(NC(=O)CSc2nncs2)cc1	0	8	0	0	.	.
Cc1ncc(CO)c(/C=N/N=C/c2cccc(Cl)c2Cl)c1O	1	53*	8	-1	-4	-4
c1coc(CN2CCC(N3CCOCC3)CC2)c1	1	60*	12	1	13	16
O=C1c2cccnc2C(=O)N1c1ccc(Br)cc1	-1	58*	7	-2	6	20
CCCC(CCC)c1nc2ccncc2[nH]1	0	52*	-5	4	-1	7
CCOCCCNC(=O)c1ccc(Cl)c(NC2=NC3CS(=O)(=O)CC3S2)c1 (stereo not given)	0	12	-2	0	.	.
O=C(NCCN1CCN(Cc2ccc(Br)cc2)CC1)C(=O)Nc1ccc(Cl)cc1	0	0	4	0	.	.
O=C(c1ccc(F)cc1)N1CCN(Cc2cccc(F)c2)CC1	0	58*	4	1	4	4
N#CC1=C(SCC(=O)Nc2ccccc2)NC(=O)CC1c1ccc(O)cc1 (stereo not given)	1	19	31	1	.	.
CN(C)C=Nc1cc2c(cc1[N+](=O)[O-])OCCO2	0	51*	-7	1	9	7
O=C(c1ccco1)N1CCN(Cc2ccncc2)CC1	0	82*	-1	-1	7	27
Cn1cc(I)c(C(=O)NNC(=O)Nc2ccc([N+](=O)[O-])cc2)n1	0	-4	0	-1	.	.
